From PubChem BioAssay AID1159580 (chemical genetic matrix, 2015)
“And” between values parts separate entries of the source, which are not always exact repeats. Equal entries are not always repeated. About 2,000 (36%) of roughly 5,500 compounds were called active. Another 18% or so got no clear call; they are omitted. Rule as the data show it: active = normalized growth mostly below about 0.91 (no sharp cut-off); inconclusive = no clear call, values can overlap the other calls; inactive = mostly above about 0.92. The list shows a part of the results.

Experiment: chemical genetic growth profiling, strain panel (AID 1159580);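 also: tested at 20 µM; growth read once vehicle control cultures reached saturation at 30 °C; 1 = growth at the plate median or of vehicle wells; lower values mean less growth of the strain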
Details: S. cerevisiae deletion strains, growth OD
[1] = locus YAL013W, strain DEP1, active compounds read low
[2] = locus YDR150W, strain NUM1, active compounds read low
[3] = locus YMR307W, strain GAS1, active compounds read low
[4] = locus YNL322C, strain KRE1, active compounds read low
[5] = locus YPL241C, strain CIN2, active compounds read low

Measured: normalized growth

CCCCC/C=C\CC(O)/C=C/c1cccc(CC(O)CCCCO)n1 (stereo not drawn)
inactive: [1] 1.03 | locus YAL040C, strain CLN3, active compounds read low 0.995 | locus YCL061C, strain MRC1 (second series), active compounds read low 0.996 | [2] 1 | locus YDR363W, strain ESC2, active compounds read low 1.01 | locus YER002W, strain NOP16, active compounds read low 0.982 | [3] 1.01 | locus YNL153C, strain GIM3, active compounds read low 1 | locus YNL175C, strain NOP13, active compounds read low 0.985 | locus YNL197C, strain WHI3, active compounds read low 0.974 | locus YNL224C, strain SQS1, active compounds read low 0.975 | [4] 1.01 | locus YOR083W, strain WHI5 (second series), active compounds read low 0.991 | [5] 0.995

CCCCCC/C=C\CCCCCCCc1cccc(O)c1C(=O)O
inactive: [1] 1.08 | locus YAL021C, strain ccr4, active compounds read low 0.972 | locus YAL026C, strain drs2, active compounds read low 0.979 | locus YAL030W, strain snc1, active compounds read low 0.974 | locus YBL061C, strain skt5, active compounds read low 0.98 | locus YBR009C, strain hhf1, active compounds read low 0.997 | locus YBR021W, strain FUR4, active compounds read low 0.929 | locus YBR023C, strain chs3, active compounds read low 0.967 | locus YBR171W, strain sec66, active compounds read low 1.05 | locus YBR229C, strain ROT2, active compounds read low 0.988 | locus YBR231C, strain swc5, active compounds read low 0.942 | locus YBR279W, strain paf1, active compounds read low 0.984 | locus YCL011C, strain gbp2, active compounds read low 0.95 | locus YCL016C, strain dcc1, active compounds read low 0.989 | locus YCL029C, strain bik1, active compounds read low 0.985 | locus YCL061C, strain MRC1, active compounds read low 0.989 | locus YCL069W, strain vba3, active compounds read low 0.938 | locus YCR088W, strain abp1, active compounds read low 0.972 | locus YDL005C, strain med2, active compounds read low 0.958 | locus YDL035C, strain GPR1, active compounds read low 1.05 | locus YDL040C, strain nat1, active compounds read low 0.967 | locus YDL074C, strain BRE1, active compounds read low 0.992 | locus YDL101C, strain DUN1, active compounds read low 1.01 | locus YDL185W, strain tfp1, active compounds read low 1.01 | locus YDL192W, strain arf1, active compounds read low 1 | locus YDR001C, strain nth1, active compounds read low 0.983 | locus YDR069C, strain doa4, active compounds read low 0.971 | locus YDR101C, strain arx1, active compounds read low 0.987 | locus YDR137W, strain rgp1, active compounds read low 0.939 | [2] 1.04 | locus YDR159W, strain sac3, active compounds read low 0.974 | locus YDR162C, strain NBP2, active compounds read low 1.06 | locus YDR195W, strain ref2 0.975 | locus YDR297W, strain sur2, active compounds read low 0.979 | locus YDR318W, strain mcm21, active compounds read low 0.995 | locus YDR334W, strain swr1, active compounds read low 0.956 | locus YDR335W, strain msn5, active compounds read low 0.975 | locus YDR388W, active compounds read low 1.01 | locus YDR392W, strain spt3, active compounds read low 0.813 | locus YDR502C, strain sam2, active compounds read low 1.01 | locus YEL003W, strain gim4, active compounds read low 0.982 | locus YEL037C, strain rad23, active compounds read low 0.965 | locus YEL061C, strain CIN8 (second series), active compounds read low 0.953 | locus YEL061C, strain CIN8, active compounds read low 1.01 | locus YER015W, strain faa2, active compounds read low 0.982 | locus YER016W, strain bim1, active compounds read low 0.976 | locus YER110C, active compounds read low 0.981 | locus YER111C, strain swi4, active compounds read low 0.947 | locus YER155C, strain BEM2, active compounds read low 0.991 | locus YER167W, strain BCK2, active compounds read low 1.01 | locus YFR010W, strain ubp6, active compounds read low 0.993 | locus YGL078C, strain dbp3, active compounds read low 0.995 | locus YGL086W, strain mad1, active compounds read low 0.989 | locus YGL167C, strain pmr1, active compounds read low 0.966 | locus YGL173C, strain kem1, active compounds read low 0.976 | locus YGL227W, strain vid30, active compounds read low 0.955 | locus YGL240W, strain doc1, active compounds read low 0.976 | locus YGL248W, strain PDE1, active compounds read low 1.01 | locus YGL253W, strain hxk2, active compounds read low 0.975 | locus YGR135W, strain pre9, active compounds read low 1.03 | locus YGR252W, strain gcn5, active compounds read low 1.04 | locus YHR013C, strain ard1, active compounds read low 0.956 | locus YHR027C, strain rpn1, active compounds read low 0.992 | locus YHR030C, strain SLT2, active compounds read low 1 | locus YHR079C, strain IRE1 (second series), active compounds read low 0.992 | locus YHR079C, strain IRE1, active compounds read low 1.01 | locus YHR094C, strain hxt1, active compounds read low 0.992 | locus YHR129C, strain ARP1, active compounds read low 0.998 | locus YHR142W, strain chs7, active compounds read low 0.974 | locus YHR200W, strain rpn10, active compounds read low 1 | locus YIL066C, strain RNR3, active compounds read low 1.03 | locus YIL073C, strain SPO22, active compounds read low 1.3 | locus YIL125W, strain kgd1, active compounds read low 0.994 | locus YIR030C, strain dcg1, active compounds read low 0.995 | locus YJL092W, strain hpr5, active compounds read low 0.941 | locus YJL095W, strain BCK1 (second series), active compounds read low 0.97 | locus YJL095W, strain BCK1, active compounds read low 0.991 and 0.952 | locus YJL115W, strain asf1, active compounds read low 0.972 | locus YJL129C, strain trk1, active compounds read low 0.914 | locus YJL134W, strain LCB3, active compounds read low 1 | locus YJL154C, strain vps35, active compounds read low 0.971 | locus YJL164C, strain tpk1, active compounds read low 0.999 | locus YJL166W, strain qcr8, active compounds read low 0.976 | locus YJL168C, strain set2, active compounds read low 0.988 | locus YJL187C, strain SWE1 (second series), active compounds read low 0.997 | locus YJR043C, strain POL32, active compounds read low 1.06 | locus YJR066W, strain TOR1, active compounds read low 0.968 | locus YKL009W, strain mrt4, active compounds read low 1.02 | locus YKL068W, active compounds read low 1.01 | locus YKL085W, strain MDH1 (second series), active compounds read low 0.997 | locus YKL085W, strain MDH1, active compounds read low 0.997 | locus YKL160W, strain elf1, active compounds read low 0.997 | locus YKL190W, strain CNB1, active compounds read low 1.06 | locus YKR001C, strain vps1, active compounds read low 0.989 | locus YKR026C, strain gcn3, active compounds read low 0.961 | locus YKR091W, strain srl3, active compounds read low 0.978 | locus YLL001W, strain dnm1, active compounds read low 0.988 | locus YLL026W, active compounds read low 0.974 | locus YLL041C, strain sdh2, active compounds read low 0.989 | locus YLR027C, strain aat2, active compounds read low 0.986 | locus YLR039C, strain RIC1, active compounds read low 1.01 | locus YLR058C, strain SHM2, active compounds read low 1 | locus YLR102C, strain apc9, active compounds read low 0.987 | locus YLR113W, strain HOG1, active compounds read low 0.946 | locus YLR221C, strain rsa3, active compounds read low 0.944 | locus YLR258W, strain gsy2, active compounds read low 0.957 | locus YLR262C, strain YPT6 (second series), active compounds read low 0.939 | locus YLR262C, strain YPT6, active compounds read low 0.977 | locus YLR268W, strain sec22, active compounds read low 0.991 | locus YLR320W, strain mms22, active compounds read low 0.951 | locus YLR330W, strain CHS5, active compounds read low 1.06 | locus YLR342W, strain FKS1 (second series), active compounds read low 1.03 | locus YLR342W, strain FKS1, active compounds read low 0.964 | locus YLR357W, strain rsc2, active compounds read low 0.953 | locus YLR370C, strain arc18, active compounds read low 0.969 | locus YLR371W, strain rom2, active compounds read low 1 | locus YLR384C, strain iki3, active compounds read low 0.97 | locus YLR418C, strain cdc73, active compounds read low 0.953 | locus YML016C, strain PPZ1, active compounds read low 0.989 | locus YML032C, strain rad52, active compounds read low 1.02 | locus YML120C, strain ndi1, active compounds read low 0.973 | locus YML124C, strain tub3, active compounds read low 0.985 | locus YMR078C, strain ctf18, active compounds read low 0.999 | locus YMR129W, active compounds read low 0.963 | locus YMR205C, strain PFK2, active compounds read low 1.02 | locus YMR223W, strain ubp8, active compounds read low 1.01 | locus YMR231W, strain pep5, active compounds read low 0.999 | locus YMR263W, strain SAP30, active compounds read low 1.03 | [3] 1.01 | locus YNL067W, strain RPL9B, active compounds read low 1.03 | locus YNL071W, strain lat1, active compounds read low 0.97 | locus YNL183C, strain NPR1, active compounds read low 0.923 | locus YNL209W, strain ssb2, active compounds read low 0.974 | locus YNL233W, strain BNI4, active compounds read low 1.01 | locus YNL248C, strain rpa49, active compounds read low 0.983 | locus YNL250W, strain rad50, active compounds read low 0.982 | locus YNL271C, strain bni1, active compounds read low 0.99 | locus YNL298W, strain CLA4, active compounds read low 1.01 | locus YNL307C, strain MCK1, active compounds read low 0.995 | locus YNL322C, strain KRE1 (second series), active compounds read low 0.949 | [4] 1 | locus YNR049C, strain mso1, active compounds read low 0.973 | locus YNR052C, strain pop2, active compounds read low 1.01 | locus YOL012C, strain htz1 0.359 | locus YOL147C, strain pex11, active compounds read low 0.99 | locus YOR001W, strain rrp6, active compounds read low 0.927 | locus YOR061W, strain CKA2, active compounds read low 0.992 | locus YOR069W, strain VPS5, active compounds read low 0.995 | locus YOR070C, strain gyp1, active compounds read low 0.975 | locus YOR080W, strain dia2, active compounds read low 0.988 | locus YOR083W, strain WHI5, active compounds read low 1 | locus YOR106W, strain vam3, active compounds read low 0.985 | locus YOR136W, strain idh2, active compounds read low 0.988 | locus YOR144C, strain elg1, active compounds read low 0.994 | locus YOR184W, strain ser1, active compounds read low 0.999 | locus YOR231W, strain MKK1, active compounds read low 0.997 | locus YOR265W, strain rbl2, active compounds read low 0.987 | locus YOR270C, strain vph1, active compounds read low 1.01 | locus YOR290C, strain snf2, active compounds read low 1 | locus YOR316C, strain cot1, active compounds read low 0.986 | locus YPL051W, strain arl3, active compounds read low 0.974 | locus YPL078C, strain atp4, active compounds read low 0.971 | locus YPL106C, strain sse1, active compounds read low 1.01 | locus YPL240C, strain hsp82, active compounds read low 0.959 | [5] 0.997 | locus YPL256C, strain CLN2, active compounds read low 0.981 | locus YPR119W, strain clb2, active compounds read low 0.985 | locus YPR141C, strain kar3, active compounds read low 0.982 | locus YPR163C, strain tif3, active compounds read low 0.99 | locus YPR167C, strain met16, active compounds read low 1 | strain wtn01, active compounds read low 0.995
active: locus YER155C, strain BEM2 (second series), active compounds read low 0.843 | locus YMR058W, strain fet3, active compounds read low 0.734 | locus YMR125W, strain sto1, active compounds read low 0.852
